Bioassay records as filed in PubChem BioAssay.
Compounds with a hit are over-represented: about 11% of the library has one in this group of screens.
HCV inh: blocks hepatitis C virus; Potency, µM (titrated, usually from 41.8 µM), for the others: at the top dose activity change, negative = inhibition, actives largely listed as inhibitors; 3.4% of 340,000 active; Huh7.5.1 HCVcc-Cre infection, luciferase reporter, 44 h
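Cells (1,000/well) were plated 4 h before compound, then infected with HCVcc-Cre virus (~0.5 moi). After 44 h further culture, infection was read as luciferase luminescence following a 15 min substrate incubation at room temperature.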
Pf growth 48h: P. falciparum growth inhibition at 48 hours (one generation). P. falciparum luciferase growth in erythrocytes, 48 h. 5.9% of 310,000 active. Potency, µM (series often up to 28.7 µM), for inactives: top-dose activity change, negative = inhibition, usual class: inhibitors. AID 504832
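Read-out is firefly luciferase luminescence from an integrated reporter in P. falciparum, so falling signal marks reduced parasite growth. Infected erythrocytes were at 2% hematocrit and 0.1% parasitemia (final) in Albumax-supplemented RPMI 1640.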
Pf growth 96h: P. falciparum growth inhibition at 96 hours; P. falciparum luciferase reporter growth, 96 h; Potency, µM (top dose mostly 28.7 µM), inactives show at the highest dose activity change, negative = inhibition, usual class: inhibitors; 6.9% of 320,000 active; AID 504834
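Parasite growth measured via integrated firefly luciferase reporter in P. falciparum. Infected erythrocytes at 2% hematocrit, 0.05% parasitemia final were treated 96 hours at 37 C under 5% CO2, and luminescence was read.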
AMA1-RON2 inh: AMA1-RON2 (P. falciparum) interaction inhibition. AlphaScreen AMA1-biotinylated RON2 peptide binding. Potency, µM (titrated, usually from 58.2 µM), for inactives: at the top dose activity change, negative = inhibition, usual class: inhibitors. 0.2% of 360,000 active;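 further: 0% = vehicle wells and -100% = peptide control; nearly all actives have a fitted effect of over 45% in size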
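AMA1 (3D7) with his tag at 25 nM final met compounds first, then biotinylated RON2 peptide at 25 nM; detection used donor plus acceptor beads, 10 µg/mL apiece, read by AlphaScreen after 30 min at room temperature.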
Active calls of the source: *; u = inconclusive; x = not tested or not shown; [ ] = remark or other dose. The call rests on the fitted dose curve; in most records, active means well fitted curve in the direction sought with a large enough effect; inconclusive means small, poorly fitted or top-dose-only effect, or another doubt; inactive means no such curve, though single readings can be large; an effect the other way counts as inactive or inconclusive. Unless noted, on the % scale 0 is the no-effect control and ±100 the full control effect; potency means the concentration at half of the fitted maximal effect.

SMILES | HCV inh | Pf growth 48h | Pf growth 96h | AMA1-RON2 inh
O=[N+]([O-])c1ccc(CSc2nnc(SCc3ccc(Cl)cc3)s2)cc1 | u | 17% | u | -10%
CCN(CCNC(=O)c1ccc(C#N)cc1)c1cccc(C)c1 | u | u | u | -21%
C/C(CC(=O)Nc1ccc(F)cc1F)=N\NC(=O)C(=O)N1CCCCC1 | x | 26% | u | x
O=c1[nH]c(-c2ccccc2)nn1-c1ccc(Br)cc1Br | 10% | 53% | -17% | 11%
OC1(c2ccc(Cl)cc2)CN(c2ccccc2)C2=[N+]1CCS2 (centres undefined) | 13µM* | u | u | -21%
COc1ccccc1NC(=O)CSc1nc2n[nH]c(C)c2c(=N)n1-c1ccccc1Cl | 11µM* | 5.9µM* | 6% | 2%
Cc1cc(C(=O)COc2cccc([N+](=O)[O-])c2)c(C)n1C1CC1 | 11µM* | 148% | 63% | -9%
O=C(CCl)NCc1cc(-c2ccc(Cl)cc2)no1 | 11µM* | 2.1µM* | 2.9µM* | -1%
CCOC(=O)c1c(NC(=O)c2nn(CC)cc2Br)c(C#N)nn1-c1ccccc1 | 11µM* | 13µM* | -25% | 14%
Cc1ccc(CNCC(O)(c2ccc(F)cc2)c2ccc(F)cc2)cc1 | -68% | u | 4.7µM* | 9%
CCOC(=O)c1c(-c2ccc(C)o2)csc1NC(=O)CSc1nnnn1-c1ccccc1 | 1.8µM* | u | x | -2%
CCOc1ccc(S(=O)(=O)n2cnc3cc(C)c(C)cc32)cc1 | 10µM* | 3% | 8% | 15%
COc1ccc(C=O)cc1OS(=O)(=O)c1ccc(NC(C)=O)cc1 | u | u | u | 1%
CCOC(=O)C1(Cc2ccc(Cl)cc2)CCN(CCCn2cccn2)CC1 | 3.2µM* | -19% | 96% | 4%
Cc1ccc(N2CC(C(=O)NCc3n[nH]c(=O)c4ccccc34)CC2=O)cc1 (centres undefined) | 0% | 7% | 6% | 9%
COc1cc(-c2nnc(NC(=O)c3ccc(S(=O)(=O)N4CCOCC4)cc3)o2)cc(OC)c1OC | x | 20% | 14% | x
CN(Cc1ccnc2ccccc12)C(=O)C1CCC(=O)N(Cc2ccccc2F)C1 (centres undefined) | 15% | -18% | u | 7%
CS(=O)(=O)c1ccc(Cl)c(NC(=O)CCl)c1 | u | 9.3µM* | u | -17%
Cc1ccc(Cn2c(N3CCN(C)CC3)nc3c2c(=O)[nH]c(=O)n3C)cc1 | 8% | -15% | 12% | 5%
COc1cc(OC)cc(C(=O)NNC(=O)C2CCCC2)c1 | -2% | 14% | 47% | 20%
CCN1/C(=C2\C(=O)N(C)C(=S)N2C)C=Cc2cc(C)ccc21 | 2% | 3.7µM* | 23% | -7%
CC(C)(C)c1ccc(O)c(N=Cc2c(O)ccc3ccccc23)c1 | u | u | u | 27%
O=C(O)c1cccc(NC(=O)c2cccc(S(=O)(=O)N3CCc4ccccc43)c2)c1 | 12% | -7% | -17% | -2%
Fc1cccc(Nc2nc(-c3ccncc3)nc3ccccc23)c1 | u | 9.3µM* | 4.1µM* | x
Cc1ccc(OCc2cc(C(=O)N(C)CC3CCOCC3)no2)cc1C | -20% | -15% | u | -16%
SMILES | HCV inh | Pf growth 48h | Pf growth 96h | AMA1-RON2 inh
Nn1c(SCC(=O)Nc2ccc(S(N)(=O)=O)cc2)nnc1-c1ccco1 | 29% | -19% | 13µM* | 51%
O=C(N/N=C/c1ccccc1O)c1cccc(C(F)(F)F)c1 | 4µM* | u | u | 60%
Cc1[nH]n(-c2ccccc2)c(=O)c1C=Nc1cccc2cccnc12 | 3.5µM* | u | 35% | 6%
O=S(=O)(c1cccc(C(F)(F)F)c1)N1CCC(c2cc(-c3cccc4ccccc34)n[nH]2)CC1 | 1% | u | 10µM* | -10%
O=C(CCC(=O)N1CCOc2ccccc21)NC1CCN(Cc2ccccc2)CC1 | 10% | 10% | 31% | 5%
CSCCC(C)N1CCC(Oc2ccc(C(=O)NCc3ccccn3)cc2)CC1 (centres undefined) | x | x | x | 54%
O=C(Cn1nnc(-c2cccs2)n1)Nc1ccccc1C(F)(F)F | 12% | -1% | 0.29µM* | 12%
Cc1cc(-c2ccc(Br)cc2)n2nc(C)cc2n1 | x | x | x | 23%
CCCCCCCCCCOc1cc2c(=O)c(C(=O)OCC)c[nH]c2cc1OCC | x | 0.0015µM* | -103% | x
CCOc1ccccc1NC(=O)CC1Nc2ccccc2NC1=O (centres undefined) | u | 2.3µM* | 3.3µM* | -8%
CC1=C(c2ccc(NN=C(C#N)C#N)cc2)NNC(=O)C1 | x | 1% | -17% | x
N#Cc1c(-c2ccccc2)nc(SCC(=O)Nc2ccccc2)[nH]c1=O | 1% | 9% | -14% | 16%
COc1ccc(-c2nnc(SCC(=O)N3CCOCC3)o2)cc1 | 0% | 141% | x | 2%
COC(=O)C1=C(C)NC2=C(C(=O)c3ccccc32)C1c1cccc(OC)c1 (centres undefined) | u | 1% | 8% | -8%
CCOC(=O)/C=C(\C)Sc1cc(O)c2ccccc2c1O | u | 1.5µM* | 1.7µM* | -16%
O=C(O)c1nn(CCOc2c(Cl)cccc2Cl)c(=O)c2ccccc12 | 11% | -2% | 39% | 47%
CCOC(=O)c1c(-c2ccc(OC)cc2)csc1NC(=O)COc1ccc2c(C)cc(=O)oc2c1 | 1% | 13% | -19% | -9%
Cc1cc(C)c[n+](C2=C([O-])c3ccccc3C(=O)/C2=N\S(=O)(=O)c2cccs2)c1 | u | 1.9µM* | u | -4%
O=C(Nc1cc(S(=O)(=O)N2CCCCC2)ccc1Oc1ccccc1)C1=COCCO1 | 22µM* | 10µM* | 10µM* | -4%
COc1ccc(C(=O)C2CCCN(C(=O)c3cc(C4CC4)[nH]n3)C2)c(C)c1 (centres undefined) | -10% | 10% | 15µM* | 1%
CCOC(=O)C1(Cc2ccc(Cl)cc2)CCN(C(=O)c2sc(C)nc2C)CC1 | 11µM* | u | u | -10%
COc1cccc(-c2cc3nc4c(c(N5CCC6(CC5)OCCO6)n3n2)CCC4)c1 | 16µM* | u | u | 7%
Cc1cccc(NC(=S)NC(NC(=O)c2ccco2)C(Cl)(Cl)Cl)c1 (centres undefined) | 1% | 13µM* | x | -14%
COc1ccc(CC(NC(C)=O)C(=O)NC2CCN(C(=O)Nc3ccccc3Cl)CC2)cc1OC (centres undefined) | 12% | x | 83% | -5%
COc1ccc(C2Nc3ccccc3C(=O)N2Cc2ccccc2)cc1COc1ccccn1 (centres undefined) | -2% | u | u | -1%
